Measured values as given in PubChem BioAssay AID720566 (Broad Institute, 2013).
Results with a measured potency or affinity are listed apart. Calls of active or inactive are those of the source.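 How the source made its calls: active means in all runs, an absorbance decrease of 25% or more of the average positive control decrease; inconclusive means runs conflict, with both active and inactive results; inactive means all runs inactive, opposite-direction effects included.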

Molecular target: Protein disulfide-isomerase A6 (Homo sapiens) (UniProt Q15084)
Assay: reduced insulin turbidity driven by ERp5 (PDIA6) – biochemical, absorbance 650 nm, cherry-picked samples, dose response (AID 720566);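 further: negative values mean less insulin aggregation so ERp5 inhibition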
Details: Recombinant ERp5 insulin aggregation; series mostly up to 35 µM

Protein disulfide-isomerase A6 (Homo sapiens), sequence (Q15084 whole entry, looked up): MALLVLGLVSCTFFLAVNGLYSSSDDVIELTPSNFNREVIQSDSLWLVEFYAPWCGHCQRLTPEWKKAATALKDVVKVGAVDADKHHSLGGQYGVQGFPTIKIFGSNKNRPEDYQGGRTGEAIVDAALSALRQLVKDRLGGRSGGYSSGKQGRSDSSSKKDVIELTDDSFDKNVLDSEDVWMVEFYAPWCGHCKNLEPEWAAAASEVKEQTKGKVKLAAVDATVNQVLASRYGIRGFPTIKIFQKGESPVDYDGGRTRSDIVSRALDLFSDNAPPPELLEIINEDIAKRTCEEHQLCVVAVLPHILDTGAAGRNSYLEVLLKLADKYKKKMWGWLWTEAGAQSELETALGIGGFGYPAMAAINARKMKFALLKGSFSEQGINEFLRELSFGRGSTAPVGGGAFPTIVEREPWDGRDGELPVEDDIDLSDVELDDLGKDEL

outcome, inactive:
Cc1noc(C)c1S(=O)(=O)Nc1cccc2c1O[C@H](CN(C)C(=O)Nc1ccc(C(F)(F)F)cc1)[C@H](C)CN([C@@H](C)CO)C2=O
COc1cccc(CC(=O)NNC(=O)CN(C)S(=O)(=O)c2ccc(C)cc2)c1
COc1ccc2c3c(n(C)c2c1)[C@H](CO)N(S(C)(=O)=O)CC31CCN(CC2CCCC2)CC1
COc1ccccc1NS(=O)(=O)c1ccc(C(=O)N2CCN(c3ccccn3)CC2)cc1
O=C(C[C@H]1C[C@@H]2c3cc(NC(=O)CC4CC4)ccc3O[C@@H]2[C@@H](CO)O1)NCc1ccc(-c2ccccc2)cc1
C[C@@H]1CN([C@H](C)CO)C(=O)c2cc(-c3cccc(C#N)c3)cnc2O[C@H]1CN(C)Cc1cncnc1
Cc1ccc(S(=O)(=O)C=CS(=O)(=O)c2ccc(C)cc2)cc1
COc1cccc(C(=O)OCC(=O)c2[nH]c(C)c(C(C)=O)c2C)c1
CCC(=O)N(C)C[C@H]1Oc2cc(-c3ccc(C#N)cc3)ccc2S(=O)(=O)N([C@@H](C)CO)C[C@@H]1C
O=C(c1cccc(F)c1)N1CCCCN2[C@H](C1)[C@H](c1ccc(-c3ccccc3)cc1)[C@@H]2CO
C[C@H](CO)N1C[C@H](C)[C@@H](CN(C)S(=O)(=O)c2ccc(Oc3ccccc3)cc2)OCc2cnnn2CCCC1=O
Cc1ccc([C@H]2N[C@]3(CCCN(Cc4ccc(Cl)cc4)C3=O)[C@H]3C(=O)N(C)C(=O)[C@@H]23)cc1
C[C@@H]1CN([C@H](C)CO)C(=O)c2cc(NC(=O)Nc3ccc(C(F)(F)F)cc3)ccc2O[C@@H]1CN(C)S(=O)(=O)c1ccc(F)cc1
COc1ccc(NC(=O)N(C)C[C@@H]2Oc3ccc(NC(=O)Nc4ccc(F)cc4)cc3CC(=O)N([C@@H](C)CO)C[C@@H]2C)cc1
COc1ccc(NC(=O)CSc2nnc(NC(=O)C3CC3)s2)cc1OC
C[C@H](CO)N1C[C@H](C)[C@H](CN(C)S(=O)(=O)c2cn(C)cn2)Oc2ncc(C#Cc3ccccc3)cc2C1=O
C[C@H](CO)N1C[C@H](C)[C@H](CN(C)Cc2cccc(F)c2)Oc2ncc(Br)cc2C1=O
C[C@@H]1CN([C@@H](C)CO)C(=O)c2cc(C#CC3CCCCC3)cnc2O[C@@H]1CN(C)S(=O)(=O)c1ccccc1
Cc1cc(C(=O)Nc2cccc3c2O[C@@H](CN(C)S(=O)(=O)c2ccc(Cl)cc2)[C@@H](C)CN([C@@H](C)CO)C3=O)n(C)n1
C[C@H]1CN([C@@H](C)CO)C(=O)Cc2cc(NC(=O)c3ccncc3)ccc2O[C@H]1CN(C)S(=O)(=O)c1cn(C)cn1
C[C@@H]1CN([C@@H](C)CO)C(=O)c2cccc(NS(=O)(=O)c3ccc(F)cc3)c2O[C@H]1CN(C)S(=O)(=O)c1ccccc1
COc1ccc(NC(=O)N(C)C[C@H]2Oc3ccc(NS(=O)(=O)c4ccccc4)cc3C(=O)N([C@@H](C)CO)C[C@@H]2C)cc1
CC(C)C#Cc1cnc2c(c1)C(=O)N([C@@H](C)CO)C[C@@H](C)[C@H](CN(C)C(=O)c1ccccc1F)O2
O=C(C[C@@H]1C[C@H]2c3cc(NC(=O)C4CCC4)ccc3O[C@H]2[C@@H](CO)O1)NCC(F)(F)F
COc1ccc(S(=O)(=O)Nc2ccc3c(c2)CC(=O)N([C@H](C)CO)C[C@H](C)[C@H](CN(C)C(=O)Nc2ccccc2)O3)cc1
COc1ccc2c3c([nH]c2c1)[C@H](CO)N(C(=O)NC(C)C)CC31CN(C(=O)C2CCCC2)C1
Cc1ccc(NC(=O)c2cccc(S(C)(=O)=O)c2)cc1
Cc1cc(Br)cc(Br)c1OCC(=O)NNC(=O)CCC(=O)NCc1ccccc1
COCC(=O)N(C)C[C@H]1Oc2cc(C#CC(C)(C)O)ccc2S(=O)(=O)N([C@H](C)CO)C[C@H]1C
Cc1noc(C)c1NC(=O)N(C)C[C@H]1Oc2ccc(NC(=O)c3ccncc3)cc2C(=O)N([C@H](C)CO)C[C@@H]1C
CC(C)C(NC(=O)c1ccc(F)cc1)C(=O)N1CCOCC1 (stereo not drawn)
C[C@@H]1CN([C@@H](C)CO)C(=O)c2cc(NS(=O)(=O)c3ccccc3)ccc2O[C@H]1CN(C)C(=O)Nc1ccc2c(c1)OCO2
C[C@@H]1CN([C@H](C)CO)C(=O)c2cc(C#CCN(C)C)cnc2O[C@H]1CN(C)Cc1cccc(F)c1
